# Data from PubChem BioAssay.
# Unmarked numbers belong to inactive results. Calls of active or inactive are those of the source. Unless noted, no stated cut-off is given here; in the data, active means inhibition above about 25%; inactive means the rest.
# Assays:
# [1] = target: Nuclear receptor coactivator 3 (Homo sapiens) (UniProt Q9Y6Q9); experiment: NCOA3 GAL4-fusion reporter inhibition – cell-based, luminescence, quadruplicate, confirmation (AID 588792;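 active means mean inhibition over 43.08%, the solvent-only control mean plus 3 SD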;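 further: 0% = DMSO treated cells and 100% = gossypol at 36 µM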); details: HEK293 GAL4-SRC3 luciferase reporter, at 3.6 µM, hits give high values
# Nuclear receptor coactivator 3 (Homo sapiens), sequence (Q9Y6Q9 whole entry, looked up, the tested form may be a part): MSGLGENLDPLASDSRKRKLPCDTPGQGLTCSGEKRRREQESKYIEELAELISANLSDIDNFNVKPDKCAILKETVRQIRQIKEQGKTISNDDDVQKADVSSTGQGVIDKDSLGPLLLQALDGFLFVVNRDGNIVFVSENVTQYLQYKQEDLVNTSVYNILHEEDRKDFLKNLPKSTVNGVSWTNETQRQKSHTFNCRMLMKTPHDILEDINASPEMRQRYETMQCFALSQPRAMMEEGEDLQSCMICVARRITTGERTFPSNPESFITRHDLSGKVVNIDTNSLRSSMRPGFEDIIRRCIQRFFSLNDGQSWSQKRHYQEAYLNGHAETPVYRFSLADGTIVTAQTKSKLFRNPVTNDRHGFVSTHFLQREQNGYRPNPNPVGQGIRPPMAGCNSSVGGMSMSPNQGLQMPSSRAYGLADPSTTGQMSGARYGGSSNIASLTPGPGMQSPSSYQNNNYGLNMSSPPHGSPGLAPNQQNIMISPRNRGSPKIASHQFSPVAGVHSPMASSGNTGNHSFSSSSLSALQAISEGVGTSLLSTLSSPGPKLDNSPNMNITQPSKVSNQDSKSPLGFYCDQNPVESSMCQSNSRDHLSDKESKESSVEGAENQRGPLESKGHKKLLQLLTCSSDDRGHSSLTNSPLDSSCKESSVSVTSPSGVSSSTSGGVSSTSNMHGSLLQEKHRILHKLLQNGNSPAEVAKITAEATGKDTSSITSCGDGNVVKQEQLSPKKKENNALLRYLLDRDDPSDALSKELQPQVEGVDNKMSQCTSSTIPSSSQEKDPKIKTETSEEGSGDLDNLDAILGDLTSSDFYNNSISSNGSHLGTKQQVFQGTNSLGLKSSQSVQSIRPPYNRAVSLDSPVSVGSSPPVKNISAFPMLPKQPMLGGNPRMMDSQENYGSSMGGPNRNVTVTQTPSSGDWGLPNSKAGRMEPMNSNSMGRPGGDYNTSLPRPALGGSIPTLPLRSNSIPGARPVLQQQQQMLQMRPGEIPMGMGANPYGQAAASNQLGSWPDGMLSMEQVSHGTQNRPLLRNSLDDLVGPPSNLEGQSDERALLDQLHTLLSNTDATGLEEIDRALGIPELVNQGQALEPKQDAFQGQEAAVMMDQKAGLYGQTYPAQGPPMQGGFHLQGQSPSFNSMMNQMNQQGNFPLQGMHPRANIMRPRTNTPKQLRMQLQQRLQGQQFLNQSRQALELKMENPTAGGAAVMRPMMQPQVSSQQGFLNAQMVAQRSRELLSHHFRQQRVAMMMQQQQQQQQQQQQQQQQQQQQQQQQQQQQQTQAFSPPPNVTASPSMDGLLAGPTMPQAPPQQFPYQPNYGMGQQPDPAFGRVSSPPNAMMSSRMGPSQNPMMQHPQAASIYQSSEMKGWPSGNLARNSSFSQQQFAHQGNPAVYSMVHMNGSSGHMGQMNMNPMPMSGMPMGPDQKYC
# [2] = test system: transactivating tegument protein VP16 (Human herpesvirus 1), Gal4-VP16 luciferase reporter; experiment: repression of VP16-driven luciferase reporter – cell-based, luminescence, high throughput, counter-screen for SRC3 inhibitor project (AID 588794; in the data active means inhibition above about 30%); details: mammalian cells, at 3.6 µM, hits give high values
# [3] = target: Nuclear receptor coactivator 1 (Homo sapiens) (UniProt Q15788); experiment: NCOA1 GAL4-fusion reporter inhibition – cell-based, luminescence, quadruplicate, confirmation (AID 588820;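 active means mean inhibition above 46.68%, the untreated control wells mean plus 3 SD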;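 further: 0% = DMSO wells and 100% = gossypol 36 µM treated wells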); details: HEK293 GAL4-SRC1 luciferase reporter, at 3.6 µM, hits give high values
# Nuclear receptor coactivator 1 (Homo sapiens), sequence (Q15788 whole entry, looked up, the tested form may be a part): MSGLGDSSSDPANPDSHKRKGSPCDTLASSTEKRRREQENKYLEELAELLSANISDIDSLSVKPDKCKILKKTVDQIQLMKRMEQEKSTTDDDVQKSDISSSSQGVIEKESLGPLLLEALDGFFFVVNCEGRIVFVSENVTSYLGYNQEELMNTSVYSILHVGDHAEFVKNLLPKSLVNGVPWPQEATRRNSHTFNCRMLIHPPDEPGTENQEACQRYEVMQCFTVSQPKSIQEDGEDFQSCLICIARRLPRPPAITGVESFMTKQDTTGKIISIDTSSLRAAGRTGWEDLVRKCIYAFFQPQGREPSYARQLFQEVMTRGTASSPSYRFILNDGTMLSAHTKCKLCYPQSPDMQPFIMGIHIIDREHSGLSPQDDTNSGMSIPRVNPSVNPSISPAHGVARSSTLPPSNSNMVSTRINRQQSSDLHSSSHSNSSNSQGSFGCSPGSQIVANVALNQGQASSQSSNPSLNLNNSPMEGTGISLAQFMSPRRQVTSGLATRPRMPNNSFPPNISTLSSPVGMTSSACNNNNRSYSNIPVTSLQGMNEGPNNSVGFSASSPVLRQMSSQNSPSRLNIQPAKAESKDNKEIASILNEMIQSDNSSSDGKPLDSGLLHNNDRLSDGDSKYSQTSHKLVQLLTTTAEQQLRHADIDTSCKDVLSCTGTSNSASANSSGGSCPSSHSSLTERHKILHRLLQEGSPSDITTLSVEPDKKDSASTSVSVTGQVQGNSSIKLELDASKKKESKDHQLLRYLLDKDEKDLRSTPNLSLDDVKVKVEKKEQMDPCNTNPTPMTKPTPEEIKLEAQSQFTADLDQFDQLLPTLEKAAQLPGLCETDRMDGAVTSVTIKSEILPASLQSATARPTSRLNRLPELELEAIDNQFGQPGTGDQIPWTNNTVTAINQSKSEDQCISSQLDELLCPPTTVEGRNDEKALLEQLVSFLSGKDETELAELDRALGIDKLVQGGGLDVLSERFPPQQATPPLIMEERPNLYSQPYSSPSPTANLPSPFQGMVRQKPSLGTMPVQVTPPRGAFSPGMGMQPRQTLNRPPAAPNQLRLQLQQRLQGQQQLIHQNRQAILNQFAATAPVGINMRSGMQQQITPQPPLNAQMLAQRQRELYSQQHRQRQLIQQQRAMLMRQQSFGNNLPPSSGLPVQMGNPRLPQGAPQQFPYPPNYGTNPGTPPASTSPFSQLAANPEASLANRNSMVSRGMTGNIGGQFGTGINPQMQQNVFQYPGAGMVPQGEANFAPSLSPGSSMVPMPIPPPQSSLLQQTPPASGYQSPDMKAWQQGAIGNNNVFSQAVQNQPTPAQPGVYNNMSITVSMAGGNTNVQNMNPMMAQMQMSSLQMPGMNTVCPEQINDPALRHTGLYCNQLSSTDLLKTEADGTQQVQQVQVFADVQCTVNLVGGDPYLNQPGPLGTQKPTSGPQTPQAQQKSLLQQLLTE
# [4] = repression of VP16-driven luciferase reporter – cell-based, luminescence, high throughput, counter-screen for SRC1 inhibitor project (AID 588824); details: cell-based VP16 transactivation luciferase luminescence; at 3.6 µM; hits give high values
Structure (SMILES),inhibition [1],inhibition [2],inhibition [3],inhibition [4]
Cc1ccc(C)c(NC(=O)c2ccccc2NS(=O)(=O)c2cc([N+](=O)[O-])ccc2C)c1,20.5%,25.5%,21%,22%
COc1ccc(-c2cn[nH]c2-c2ccc(OC)cc2)cc1,59.5% (active),34.7% (active),38.7%,33.8% (active)
COc1ccc2c(c1OC)C(=O)N1c3ccccc3C(=O)N(c3ccc(F)cc3)C21 (stereo unspecified),7.69%,4.54%,-3.13%,3.89%
Cc1sc2ncnc(N3CCC(C(=O)Nc4ccccc4C(C)(C)C)CC3)c2c1C,35.8%,27.6%,41.9%,29.7% (active)
CCOc1cc(C(N)=O)cc(Br)c1OCC,37.3%,22.4%,43.4%,21.6%
CN(Cc1c(C(=O)N/N=C/c2ccccc2O)nnn1-c1nonc1N)C1CCCCC1,66.8% (active),46.5% (active),59.7% (active),59.8% (active)
CC(=O)Nc1ccc(S(=O)(=O)c2ccnc3cc(Cl)ccc23)cc1,52.9% (active),44.1% (active),47% (active),39.2% (active)
O=S(=O)(/C(=C\c1ccc(C(F)(F)F)cc1)c1nc2ccccc2[nH]1)c1ccccc1,69.8% (active),25.6%,-29.1%,42.4% (active)
O=C(Nc1ccc(N2CCN(C(=O)c3ccccc3F)CC2)cc1)c1cncc(Br)c1,64.7% (active),37.8% (active),34.5%,48% (active)
